FBPA Giardia inh: inhibitors of Giardia lamblia fructose-1,6-bisphosphate aldolase. actives 0.71% (n = 290,000). AID 2451. Potency, µM (highest dose often 59.6 µM), for the others: at the top dose activity, negative = inhibition, usual class: inhibitors. purified Giardia FBPA. A8B2U2; also: potency is read from the fitted curve at half-maximal effect; % is scaled to controls: 0 for no effect and ±100 for the full control effect; nearly all actives have a fitted effect of over 55% in size
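Giardia FBPA (40 nM reagent) was preincubated 10 min at RT with compound (up to 57.5 uM final), then substrate plus GAPDH/TPI/NAD/arsenate coupling system with diaphorase/resazurin was added; resorufin fluorescence (525/598 nm) was read after 20 min.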
LmPK inhibitor: blocks Leishmania mexicana pyruvate kinase activity. actives 0.37% (n = 290,000). Q27686. Potency, µM (series often up to 57.5 µM), without a hit: at the highest dose activity change, negative = inhibition, actives largely listed as inhibitors. purified LmPK, Kinase-Glo ATP luminescence, 1 h. AID 1721; also: potency is read from the fitted curve at half-maximal effect; % is scaled to controls: 0 for no effect and ±100 for the full control effect
Target sequence (Q27686 whole entry, looked up): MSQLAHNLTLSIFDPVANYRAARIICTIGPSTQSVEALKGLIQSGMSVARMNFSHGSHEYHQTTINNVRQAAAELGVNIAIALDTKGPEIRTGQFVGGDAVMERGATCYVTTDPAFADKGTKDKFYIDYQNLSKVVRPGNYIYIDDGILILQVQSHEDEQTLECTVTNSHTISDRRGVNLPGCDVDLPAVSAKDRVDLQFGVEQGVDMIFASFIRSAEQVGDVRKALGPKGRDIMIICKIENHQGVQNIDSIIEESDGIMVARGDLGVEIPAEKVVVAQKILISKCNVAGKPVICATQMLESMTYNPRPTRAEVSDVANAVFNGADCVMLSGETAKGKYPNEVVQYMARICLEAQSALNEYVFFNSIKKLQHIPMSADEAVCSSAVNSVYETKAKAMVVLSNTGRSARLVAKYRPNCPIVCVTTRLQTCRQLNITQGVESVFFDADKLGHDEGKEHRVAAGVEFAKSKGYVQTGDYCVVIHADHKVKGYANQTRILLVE
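Screened at intermediate enzyme activity to detect both inhibitors and activators: LmPK at 0.1 nM, with a 0.5 nM enzyme column as activation reference. PEP 0.5 mM, ADP 0.1 mM; ATP detected by luminescence after 1 h.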
Shiga inhibitor: blocks Shiga toxin action in Vero cells. inhibition, % at 38.7 µM. Vero cells, Shiga toxin protein synthesis inhibition reporter. AID 2315. actives 9.2% (n = 290,000); in the data active = inhibition mostly above about 28%, no sharp cut-off; inactive = mostly below about 43%; also: 0% is about no effect
Cycloheximide cs: affects cycloheximide protein synthesis inhibition readout, counter-screen | actives 12% (n = 300,000) | cell reporter, cycloheximide protein synthesis inhibition counterscreen | max response, %; in the data active = max response mostly above about 13%, no sharp cut-off; inactive = mostly below about 14%; also: read at 38.3 µM for the half of the compounds with a filed dose; 0% is about no effect
TbPYK inhibitor: blocks Trypanosoma brucei pyruvate kinase | Q57TT1 | TbPYK enzyme, Kinase-Glo Plus ATP luminescence, 45 min | Potency, µM (top dose mostly 76.8 µM), without a hit: at the top dose activity, negative = inhibition, hits mostly inhibitors | actives 0.12% (n = 410,000); also: potency is read from the fitted curve at half-maximal effect; % is scaled to controls: 0 for no effect and ±100 for the full control effect; nearly all actives have a fitted effect of over 50% in size
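TbPYK + substrate in 50 mM TEA pH 7.2, 100 mM KCl, 10 mM MgCl2, 0.05% BSA, 0.01% Tween-20; cpd pinned; ADP 130 uM final; 45 min RT; Kinase-Glo Plus 10 min; luminescence endpoint.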
RE007 growth inh: less growth of the S. pombe RE007 Vpr strain. S. pombe RE007 Vpr strain, BacTiter-Glo ATP luminescence, 24 h. Potency, µM (top dose mostly 92.2 µM), without a hit: top-dose activity change, negative = less growth, hits mostly inhibitors. actives 0.21% (n = 360,000); active = well fitted falling curve with a large enough effect; inconclusive = small, poorly fitted or top-dose-only effect; inactive = no such curve, though single readings can be large or run the other way; also: potency is read from the fitted curve at half-maximal effect; % is scaled to controls: 0 for no effect and ±100 for the full control effect; nearly all actives have a fitted effect of over 50% in size
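Fission yeast RE007 carrying one integrated HIV-1 vpr copy, seeded at OD 0.01 in PMG+AL medium with 23 nL pinned compound. Grown 24 h at 30 degrees; viability read by BacTiter-Glo luminescence after 5 min.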
An asterisk follows results filed as active; ? = inconclusive; . = no result given; + = active, no number; [ ] = remark or other dose. This excerpt belongs to a sample that is enriched for hits. Unless noted, calls follow the shape of the dose curve; as a rule, active = well fitted curve in the direction sought with a large enough effect; inconclusive = small, poorly fitted or top-dose-only effect, or another doubt; inactive = no such curve, though single readings can be large; an effect the other way counts as inactive or inconclusive.

SMILES	FBPA Giardia inh	LmPK inhibitor	Shiga inhibitor	Cycloheximide cs	TbPYK inhibitor	RE007 growth inh
O=C(NCC1CCCO1)c1cn(Cc2ccccc2Cl)nc1-c1ccccc1 (stereo unspecified)	.	.	.	.	-14%	-22%
Cn1c(SCc2cccc3ccccc23)nnc1-c1ccco1	-5%	-4%	6	6	-17%	-25%
COc1cc(-c2nc(-c3cccc(Cl)c3)c(-c3ccccc3)[nH]2)cc(OC)c1OC	.	.	.	.	-6%	.
CCC(C)C(NC(=O)c1ccccc1NC(=O)c1ccc(C)cc1)C(=O)O (stereo unspecified)	-28%	5%	94*	55*	-7%	18%
O=C(NC(=S)Nc1ccccc1CO)C1CCCCC1	.	.	.	.	-3%	0%
CC(=O)N[C@@H]1CCSC1=O	5%[21.7 µM]	.	.	.	-9%[33.2 µM]	.
CCCCN1CCc2c([nH]c3ccccc23)C1=O	2%	1%	95*	35*	-1%	-5%
CC(C)c1ccc(CNCc2ccccc2)cc1	-8%	-2%	60*	32*	-7%	9%
O=C(CSc1nnc(NC(=O)c2ccccc2F)s1)NCc1ccco1	.	-6%	79*	35*	-10%	-8%
O=C(Nc1ccc(C(=O)OCc2cc(=O)n3c4c(sc3n2)CCCC4)cc1)c1ccc(Cl)cc1	.	.	.	.	-14%	.
CCN(/C=N/c1sc2c(c1C#N)CCCCC2)CC	1%	-6%	67*	52*	-2%	-22%
CC(SC(C)C(=O)NN=Cc1c[nH]c2ccccc12)C(=O)NN=Cc1c[nH]c2ccccc12 (stereo unspecified)	.	.	.	.	9%	-10%
COc1ccc(CNC(=O)C2CCCN(C(=O)Nc3ccc(OC)cc3)C2)cc1 (stereo unspecified)	7%	-2%	30	-3	10%	3%
Cc1cc2c(s1)c1cnn(Cc3ccc(F)c(F)c3F)c(=O)c1n2C	.	.	20	10	.	.
O=C(/C=C/c1ccc(-c2ccc(F)cc2)o1)N1CCCC1	3%	0%	64*	39*	-3%	-19%
COc1cccc(/C=N/Nc2ncnc3scc(-c4ccccc4)c23)c1O	?	2%	-2	0	-19%	?
C=CCOC(=O)c1cc(-c2ccc(/C=C3\C(=O)NC(=O)C(C#N)=C3C)o2)ccc1Cl	?	13%	-4	2	-11%	40µM*
CCn1cnc2sc(C(=O)Oc3cccc(C)c3)c(C)c2c1=O	8%	1%	79*	29*	1%	4%
CCC(=O)OCC(=O)[C@@]1(OC(=O)CC)[C@H](C)C[C@@H]2[C@H]3CCC4=CC(=O)C=C[C@]4(C)[C@]3(Cl)[C@@H](O)C[C@@]21C	-4%[21.7 µM]	.	.	.	.	.
Cc1cc(/C=N/NC(=O)c2cccc([N+](=O)[O-])c2)c(C)n1-c1ccccc1	-8%	1%	25	34*	3%	3%
Cc1ccc(C(=O)N(c2ccccn2)C(C)c2ccco2)cc1 (stereo unspecified)	2%	-2%	31	12	-11%	-9%
O=C(Nc1ccccc1F)c1cc(Cl)sc1Cl	20%	-1%	72*	31*	-6%	64%
O=C(c1cc(-c2ccc(Cl)c(Cl)c2)on1)N1CCCC1	6%	5%	36*	21*	.	.
CC(=O)Nc1sc2c(c1C#N)CCC2	-6%	2%	-1	11	-4%	-25%
COc1cccc(NC(=O)c2ccc3c(c2)CCN3S(C)(=O)=O)c1	-12%	-1%	50*	17*	-15%	-21%
SMILES	FBPA Giardia inh	LmPK inhibitor	Shiga inhibitor	Cycloheximide cs	TbPYK inhibitor	RE007 growth inh
CC(OC(=O)C1CCN(S(=O)(=O)c2ccc(C(C)(C)C)cc2)CC1)C(=O)N(C)C1CCCCC1 (stereo unspecified)	.	.	.	.	7%	-6%
Cn1c(NC(=O)/C=C/c2ccc(Cl)c(Cl)c2)cc(=O)n(C)c1=O	1%	0%	2	10	5%	3%
O=C(NCC1CCCO1)c1ccc(N2CCCCC2)c([N+](=O)[O-])c1 (stereo unspecified)	-1%	1%	45*	43*	3%	-12%
CN1CCN(c2ccc(NC(=O)c3cccs3)cc2)CC1	0%	-9%	41	32*	-7%	8%
CCSC1=N/C(=C\c2cccnc2)C(=O)N1c1ccccc1	2%	1%	-11	-2	2%	-20%
Cc1ccc(-c2cc(C(=O)N/N=C/c3c(C)nn(C)c3C)c3ccccc3n2)c(C)c1	-1%	15%	-12	-6	1%	-22%
CCOc1ccccc1CNC(=O)CCCn1nc(C)c2sc3ccccc3c2c1=O	.	.	.	.	1%	.
O=C(c1cc(-c2cccc(Cl)c2)on1)N1CCCCC1	.	.	.	.	-4%	.
Cc1ccc(C)n1-c1cccc(C(=O)O)c1	-25%	17%	-3	-3	.	.
O=[N+]([O-])c1cc(-c2cnc3ccccc3n2)ccc1Oc1ccc(F)cc1	-2%	1%	81*	53*	-3%	-6%
CCCCn1c(=N)n(CC(=O)c2ccc(OC)cc2)c2ccccc21	-4%	-9%	-9	-2	.	.
CCOc1cccc(C(=O)NC2=NCCS2)c1	9%	-5%	72*	40*	11%	3%
Cc1ccc(NC(=O)c2sc(Cl)nc2C)c(C)c1	2%	-1%	1	12	5%	39%
Cc1cccc(NC(=O)C(=O)NCC2CCCO2)c1 (stereo unspecified)	0%	-7%	51*	43*	-2%	10%
Cc1cc(C(=O)Nc2nc3ccc(Cl)cc3s2)nn1C	0%	5%	92*	24*	-3%	-14%
Cc1onc(-c2c(F)cccc2Cl)c1C(=O)N1CCCc2ccccc21	-8%	5%	-9	-1	7.1µM*	-19%
CN(C)c1ccc(/C=C/C(=O)c2ccc3c(c2)OCCO3)cc1[N+](=O)[O-]	1%	-17%	+	43*	5%	5%
Cn1ccnc1SCC(=O)c1cc2ccccc2o1	-19%	-11%	117*	45*	-23%	0%
CC(C)OC(=O)c1cc(C(=O)OC(C)C)cc([N+](=O)[O-])c1	.	.	.	.	0%[157 µM]	.

Source: PubChem (National Center for Advancing Translational Sciences (NCATS))
